FBPA Giardia inh = Giardia lamblia aldolase inhibition; purified Giardia FBPA; 290,000 tested, 0.71% active; Potency, µM (highest dose often 59.6 µM), for the others: at the top dose activity, negative = inhibition, hits mostly inhibitors; A8B2U2; note: potency is the fitted concentration of half-maximal effect; nearly all actives have a fitted effect of over 55% in size
Target sequence (A8B2U2 whole entry, looked up): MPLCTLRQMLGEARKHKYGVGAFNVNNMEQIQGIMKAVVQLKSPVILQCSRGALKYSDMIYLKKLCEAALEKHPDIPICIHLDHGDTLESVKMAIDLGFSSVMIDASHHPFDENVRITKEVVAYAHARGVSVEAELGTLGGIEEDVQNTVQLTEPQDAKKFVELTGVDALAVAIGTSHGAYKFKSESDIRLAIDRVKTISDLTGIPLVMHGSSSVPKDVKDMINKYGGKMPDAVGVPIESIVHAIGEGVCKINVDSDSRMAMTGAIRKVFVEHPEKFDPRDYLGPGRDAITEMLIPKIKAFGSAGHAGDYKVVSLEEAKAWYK
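Giardia FBPA (40 nM reagent) was preincubated 10 min at RT with compound (up to 57.5 uM final), then substrate plus GAPDH/TPI/NAD/arsenate coupling system with diaphorase/resazurin was added; resorufin fluorescence (525/598 nm) was read after 20 min.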
HCMV antiviral = inhibitors of human cytomegalovirus; HFF cells, HCMV-luciferase reporter, 72 h; hits give low values; activity change, negative = inhibition, % at 57.5 µM; 410,000 tested, 4.5% active; AID 1259415; in the data active = activity change below about -60%; inconclusive = no clear call, values can overlap the other calls; inactive = above about -39%
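HFF cells seeded 16 h at 37C, treated with compounds, infected with luciferase-reporter HCMV at MOI 1 PFU/cell; luciferase read at 72 h post infection, normalized to buffer-only and Salinomycin controls.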
Pf growth 96h = P. falciparum growth inhibition at 96 hour, primary screen for plastid delayed-death inhibitors; P. falciparum luciferase reporter growth, 96 h; Potency, µM (highest dose often 28.7 µM), without a hit: at the highest dose activity change, negative = inhibition, most hits filed as inhibitors; 320,000 tested, 6.9% active; AID 504834; note: potency is the fitted concentration of half-maximal effect
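P. falciparum expressing integrated firefly luciferase grown in erythrocytes (2% hematocrit, 0.05% parasitemia final) with compounds for 96 hours at 37 C, 5% CO2. Growth inhibition read as loss of luminescence after adding luciferase detection reagent.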
Pf growth 48h = P. falciparum growth inhibition at 48 hours (one generation) | P. falciparum luciferase growth in erythrocytes, 48 h | Potency, µM (series often up to 28.7 µM), without a hit: at the highest dose activity change, negative = inhibition, actives largely listed as inhibitors | 310,000 tested, 5.9% active | AID 504832; note: potency is the fitted concentration of half-maximal effect
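Here the parasites carry a stable luciferase gene and grow inside erythrocytes in Albumax-based RPMI medium with compound for one erythrocytic cycle. Activity is scored as loss of luminescent signal.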
Sm TGR inh = S. mansoni TGR enzyme inhibition; purified TGR, DTNB reduction, TNB absorbance 405 nm; Potency, µM (top dose mostly 114 µM), for inactives: at the top dose activity change, negative = inhibition, hits mostly inhibitors; 360,000 tested, 3% active; note: potency is the fitted concentration of half-maximal effect; nearly all actives have a fitted effect of over 60% in size
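Kinetic colorimetric format: TGR-catalysed, NADPH-driven DTNB reduction monitored via TNB absorbance. Enzyme dispensed at 20 nM; compound exposure 15 min at room temperature before reaction start.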
* marks the source's active call; other numbers are inactive results; ? = inconclusive; · = no result given; ! = not active in a repeat; [ ] = another dose, or the depositor's remark. Hits are enriched below; roughly 14% of the tested compounds scored in any of these assays. Unless noted, calls come from the whole dose curve; as a rule, active = well fitted curve in the direction sought with a large enough effect; inconclusive = small, poorly fitted or top-dose-only effect, or another doubt; inactive = no such curve, though single readings can be large; an effect the other way counts as inactive or inconclusive. % is set by controls: 0 for no effect and ±100 for the full control effect.

SMILES	FBPA Giardia inh	HCMV antiviral	Pf growth 96h	Pf growth 48h	Sm TGR inh
COc1ccc(/C=C/c2c([N+](=O)[O-])c(=O)n(C)c(=O)n2C)cc1O	0%	-103*	·	-14%	0%
CCCCOc1cc(C)nc(NCc2ccccc2)n1	20%	-21	?	13µM*	0%
Cc1ccccc1Nc1nnc(-c2ccc(C)c(S(=O)(=O)N3CCCCC3)c2)c2ccccc12	·	-63*	·	·	1%
CCC1CCCCN1CC(=O)Nc1cc(C)nn1-c1nc(C)cc(C)n1 (centres undefined)	11%	-36	0%	5.2µM*	-15%
O=C(Cc1ccccc1)Nc1ccc(NC(=O)c2ccco2)cc1Cl	3%	-17	9.3µM*	-10%	-3%
Cc1ccccc1NC1=C/C(=N\S(=O)(=O)c2ccc(C(=O)O)cc2)c2ccccc2C1=O	0.79µM*	29	?	2.6µM*	?
C=CCOC(=O)/C=C/NC(=O)/C=C/C=C/CCCCCCCC(C)O (centres undefined)	0%[12.9 µM]	·	·	·	·
COc1ccc(CCNC(=O)c2cc(S(=O)(=O)N3CCOCC3)cn2C)cc1OC	0%	16	7.4µM*	17%	-10%
CCN1CCN(C(=S)c2ccc(Cl)cc2)CC1	4µM*	1	·	·	-14%
CCc1ccc2nc(N=C(N)N)nc(C)c2c1	-5%	-87*	33%	?	-3%
CCOc1ccc(NCc2cccn2-c2nnc(N3CCC(C(=O)NCCOC)CC3)s2)cc1	·	-35	·	·	3%
O=C(OCC(=O)N(Cc1ccccc1)Cc1ccccc1)c1ccccc1NCCO	·	-7	-18%	?	1%
O=S(=O)(NCCN1CCOCC1)c1cc(Cl)ccc1Cl	-1%	7	6.6µM*	2%	6%
CN(C)c1ncnc2[nH]ncc12	·	-10	·	·	·
CCOC(=O)c1cnc2ccc(OC)cc2c1Nc1ccc(OCc2ccccc2Cl)cc1	·	-30	·	·	-8%
COc1cccc(Cn2c(C3CC3)nc3ccc(NC(=O)c4ccco4)cc3c2=O)c1	-11%	?	·	3.7µM*	1%
Cc1c(CCN)ccc2c1[nH]c1ccccc12	-4%	1	?	10µM*	1%
CC1c2cc3c(cc2CCN1C(=O)c1ccc(Br)cc1)OCCCO3 (centres undefined)	·	-15	?	-21%	-5%
CC1(NCc2ccc(Cl)cc2)COP(=O)(NCc2ccccc2)OC1 (centres undefined)	·	-83*	·	·	·
C=CCNC(=S)N/N=C/c1cn(C)c2ccccc12	17%	-5	?	8.3µM*	?
Cc1cccc(CNC(=O)C2CCC(=O)N(CCc3cccc(F)c3)C2)n1 (centres undefined)	-17%	-17	13%	8%	5%
COc1ccccc1CCn1cnc(-c2ccc(F)cc2F)c1CC(C)C	·	-84*	·	·	·
CC1=C[C@]23OC(C)(C)C[C@@]2(C)C[C@H](C)C3=CC1=O	·	18	·	·	·
COc1ccc(Nc2ncnc3sc(-c4ccccc4)cc23)cc1OC	2%	-62*	?	0%	12%
Cc1ccc(C)n1-c1ccc(-c2ccnc(N)n2)cc1	1%	-66*	?	?	25µM*
SMILES	FBPA Giardia inh	HCMV antiviral	Pf growth 96h	Pf growth 48h	Sm TGR inh
COC(=O)c1cc(C(=O)OCC(=O)NCc2ccc3c(c2)OCO3)cc([N+](=O)[O-])c1	1%	19	?	10%	2%
COc1ccc(Nc2nccc3[nH]c(-c4ccccc4OC)cc23)cc1	·	-4	·	·	·
Nc1c(C(=O)NCC2CCCO2)sc2nc3c(c(-c4ccco4)c12)CC/C3=C\c1ccco1 (centres undefined)	?	?	?	?	18µM*
Cc1onc(-c2ccccc2Cl)c1C(=O)OCC(=O)N1CCCc2ccccc21	-11%	-13	?	9.3µM*	1%
O=C(CCl)Nc1c2c(nn1-c1ccccc1)CSC2	-10%	?	2.9µM*	4.1µM*	10µM*
O=C(Nc1cccnc1)c1cc(-c2cc(Cl)ccc2O)n[nH]1	0%	27	0.74µM*	?	0%
COC(=O)[C@@]1(Cc2ccc(OC)cc2)[C@H]2c3cc(C(=O)N4CCCC4)n(Cc4cc(F)c(F)c(F)c4)c3C[C@H]2CN1C(=O)c1ccccc1	-8%	·	·	·	·
Cc1ccc2nc(-c3ccncc3)cc(C(=O)Nc3ccc(F)cc3C)c2c1	-9%	27	?	6.6µM*	-17%
Cc1onc(-c2c(F)cccc2Cl)c1C(=O)NCc1ccccc1	0%	-4	?	-12%	5%
Cc1ccc(S(=O)(=O)NC(C)c2ccccc2)cc1[N+](=O)[O-] (centres undefined)	1%	-6	12µM*	16%	-28%
Cc1ccc(S(=O)(=O)N2CCC(C(=O)OC(C)C(=O)NC3CCCCC3C)CC2)cc1C (centres undefined)	·	0	?	?	4%
N#Cc1ccccc1Cn1c(=O)n(Cc2ccc(C(=O)NCc3ccco3)cc2)c(=O)c2sccc21	10%	-17	70%	?	-29%
COc1ccc(S(=O)(=O)N2CCCCC2c2cc(C(=O)NCc3ccccc3)no2)cc1 (centres undefined)	·	-62*	·	·	·
CSc1ccc(Cn2nnc(C(=O)Nc3ccc(C)cc3Cl)c2N)cc1	·	-78*	·	·	7%
Nc1[nH]c(=O)ncc1-c1ccc([N+](=O)[O-])cc1	·	-16	·	·	·
O=C(NCCc1c[nH]c2ccccc12)c1ccccc1O	-9%	·	·	·	·
Cc1cccc(CN(C)C)c1OC(=O)N(C)C	-7%	-6	5.9µM*	19%	20%
COc1cc2c(cc1OC)C1O[C@](CCCCN3C(=O)c4ccccc4C3=O)(C2)Oc2c1c(=O)oc1ccccc21	16%[12.9 µM]	·	?	?	-17%[22.9 µM]
COc1ccc(Nc2c3ccccc3nc3ccccc23)cc1	-19%	-102*	43%	4.1µM*	-4%
COc1ccc(-c2nc3ccccc3o2)cc1NC(=O)C(C)(C)Oc1ccc(Br)cc1	·	0	·	·	15%
COC(CNC(=O)c1ccc(CS(=O)(=O)c2ccccc2)o1)OC	3%	-8	?	3%	18µM*
Cc1ccc(NC(=O)c2cc(NC(=O)CCC(=O)O)ccc2N2CCCCC2)cc1	-3%	52	?	-21%	?
